In the supplement of paper PMC8728848:
Many of the other results were omitted from the sample, so the strongest signals are more common in it than they were.

Experiments:
Assay in all cases: glycan array binding signal (z-score within array); higher = stronger binding
Details in all cases: glycan notation: IUPAC condensed, linker removed
[1] = biological target: Fuc(a1-2)Gal(b1-3)[Fuc(a1-4)]GlcNAc
Procedure, shortened: (§1)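 Glycan array data were curated from 3228 arrays in the Consortium for Functional Glycomics database and kept only where the protein sequence was available. Glycan names were converted to IUPAC-condensed notation, and columns mapping to the same glycan were averaged. The binding signal is a within-array Z-score, averaged across arrays of the same protein sequence at different concentrations or buffers and across linkers. Negative Z-scores can be read as non-binding.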

Fuc(a1-2)Gal(b1-4)Glc6S = biological target: Fuc(a1-2)Gal(b1-4)Glc6S
Procedure, shortened: as §1

[2] = biological target: Fuc(a1-2)Gal(b1-4)[Fuc(a1-3)]GlcNAc(b1-3)Gal(b1-4)[Fuc(a1-3)]GlcNAc
Procedure, shortened: as §1

Fuc(a1-2)Gal6S(b1-4)Glc = biological target: Fuc(a1-2)Gal6S(b1-4)Glc
Procedure, shortened: as §1

[3] = biological target: Fuc(a1-2)[GalNAc(b1-3)]Gal
Procedure, shortened: as §1

[4] = biological target: Fuc(a1-3)[Gal(b1-4)]Glc6S
Procedure, shortened: as §1

[5] = biological target: Fuc(a1-3)[Gal(b1-4)]GlcNAc(b1-3)GalNAc
Procedure, shortened: as §1

[6] = biological target: Fuc(a1-3)[Gal3S(b1-4)]GlcNAc6S
Procedure, shortened: as §1

Gal(a1-2)Gal = biological target: Gal(a1-2)Gal
Procedure, shortened: as §1

Gal(a1-3)Gal = biological target: Gal(a1-3)Gal
Procedure, shortened: as §1

[7] = biological target: Gal(a1-3)Gal(b1-4)GlcNAc(b1-3)GalNAc
Procedure, shortened: as §1

[8] = biological target: Gal(a1-4)Gal(b1-4)GlcNAc(b1-2)Man(a1-3)[Gal(a1-4)Gal(b1-4)GlcNAc(b1-2)Man(a1-6)]Man(b1-4)GlcNAc(b1-4)GlcNAc
Procedure, shortened: as §1

Gal(a1-6)Glc = biological target: Gal(a1-6)Glc
Procedure, shortened: as §1

[9] = biological target: Gal(b1-4)GlcNAc(b1-2)Man(a1-6)[Man(a1-3)]Man(b1-4)GlcNAc(b1-4)GlcNAc
Procedure, shortened: as §1

[10] = biological target: Gal(b1-4)GlcNAc(b1-3)Gal(b1-4)GlcNAc
Procedure, shortened: as §1

[11] = biological target: Gal(b1-4)GlcNAc(b1-3)[Gal(b1-4)GlcNAc(b1-6)]GalNAc
Procedure, shortened: as §1

[12] = biological target: Gal(b1-4)GlcNAc(b1-6)GalNAc
Procedure, shortened: as §1

GalNAc(b1-3)Gal = biological target: GalNAc(b1-3)Gal
Procedure, shortened: as §1

[13] = biological target: GalNAc(b1-3)Gal(a1-4)Gal(b1-4)GlcNAc(b1-3)Gal(b1-4)Glc
Procedure, shortened: as §1

[14] = biological target: GlcNAc(b1-2)[GlcNAc(b1-4)]Man(a1-3)[GlcNAc(b1-2)Man(a1-6)]Man(b1-4)GlcNAc(b1-4)GlcNAc
Procedure, shortened: as §1

GlcNAc(b1-4)GlcNAc = biological target: GlcNAc(b1-4)GlcNAc
Procedure, shortened: as §1

GlcNAc(b1-6)GalNAc = biological target: GlcNAc(b1-6)GalNAc
Procedure, shortened: as §1

Man(a1-2)Man(a1-3)Man = biological target: Man(a1-2)Man(a1-3)Man
Procedure, shortened: as §1

[15] = biological target: Man(a1-2)Man(a1-3)[Man(a1-2)Man(a1-6)]Man(a1-6)[Man(a1-2)Man(a1-2)Man(a1-3)]Man
Procedure, shortened: as §1

[16] = biological target: Man(a1-3)[Man(a1-6)]Man(a1-6)[Man(a1-3)]Man(b1-4)GlcNAc(b1-4)GlcNAc
Procedure, shortened: as §1

[17] = biological target: Neu5Ac(a2-3)Gal(b1-3)GlcNAc(b1-3)Gal(b1-3)GlcNAc
Procedure, shortened: as §1

[18] = biological target: Neu5Ac(a2-3)Gal(b1-3)[Fuc(a1-4)]GlcNAc(b1-3)Gal(b1-3)[Fuc(a1-4)]GlcNAc
Procedure, shortened: as §1

[19] = biological target: Neu5Ac(a2-3)Gal(b1-3)[Neu5Ac(a2-3)Gal(b1-4)]GlcNAc
Procedure, shortened: as §1

[20] = biological target: Neu5Ac(a2-3)Gal(b1-4)GlcNAc(b1-6)[Gal(b1-3)]GalNAc
Procedure, shortened: as §1

[21] = biological target: Neu5Ac(a2-3)Gal(b1-4)[Fuc(a1-3)]GlcNAc(b1-3)GalNAc
Procedure, shortened: as §1

[22] = biological target: Gal3S(b1-4)[Fuc(a1-3)]GlcNAc6S
Procedure, shortened: as §1

[23] = biological target: GlcNAc(a1-3)Gal(b1-4)GlcNAc
Procedure, shortened: as §1

[24] = biological target: GlcNAc(a1-4)Gal(b1-3)GlcNAc
Procedure, shortened: as §1

[25] = biological target: GlcNAc(b1-3)Gal(b1-4)GlcNAc(b1-6)[GlcNAc(b1-3)]Gal(b1-4)GlcNAc
Procedure, shortened: as §1

[26] = biological target: Man(a1-2)Man(a1-2)Man(a1-3)Man
Procedure, shortened: as §1

[27] = biological target: Neu5Ac(a2-3)Gal(b1-3)GlcNAc
Procedure, shortened: as §1

[28] = biological target: Neu5Ac(a2-3)Gal(b1-4)GlcNAc(b1-3)Gal(b1-3)GlcNAc
Procedure, shortened: as §1

[29] = biological target: Neu5Ac(a2-3)Gal(b1-4)[Fuc(a1-3)]GlcNAc
Procedure, shortened: as §1

[30] = biological target: Neu5Ac(a2-6)Gal(b1-4)GlcNAc(b1-2)Man(a1-3)[GlcNAc(b1-2)Man(a1-6)]Man(b1-4)GlcNAc(b1-4)GlcNAc
Procedure, shortened: as §1

[31] = biological target: Neu5Ac(a2-6)Gal(b1-4)GlcNAc(b1-3)Gal(b1-3)GlcNAc
Procedure, shortened: as §1

[32] = biological target: Neu5Ac(a2-8)Neu5Ac(a2-3)[GalNAc(b1-4)]Gal(b1-4)Glc
Procedure, shortened: as §1

[33] = biological target: Neu5Ac9Ac(a2-3)Gal(b1-4)GlcNAc
Procedure, shortened: as §1

[34] = biological target: Neu5Ac9Ac(a2-6)Gal(b1-4)GlcNAc
Procedure, shortened: as §1

[35] = biological target: Neu5Gc(a2-3)Gal(b1-4)GlcNAc(b1-3)Gal(b1-4)GlcNAc(b1-2)Man(a1-3)[Neu5Gc(a2-3)Gal(b1-4)GlcNAc(b1-3)Gal(b1-4)GlcNAc(b1-2)Man(a1-6)]Man(b1-4)GlcNAc(b1-4)GlcNAc
Procedure, shortened: as §1

B1: cupB6 (Pseudomonas aeruginosa), Q02SP7 (protein)
chain: MSMRLFPGRVSLRRRPGAQARQALVLGLCCLTGGQAWALNEVALNCSFGNGKGLPWRVVNELTSGTAKGTVLFARPVSLFLSYKPQASQEAHELVLGGNWSGVGYPGPYGTVASDVKGIGYRISVDAQDGVKRVIPVDNQPHALDKRVTSFSGSTTSDYLQELVLTVDPGELPAGDLKVTSVSGSATLNLWAVDRLKGEASIGSVLAVPADNYPTGVCRKPYSLIGPASIAIGGGPPPPPIPKKCKVEVGREINVKLGSVALKNFPRVNDTSTERSFDISLSECAALAKPEIAFRDKYVSAQQADPTILSLKSGGAAGFGIVVKNGLDQQRIRFDGTPYPMRRVGDSADLPLSAAYIRIGAEGELKAGVADGAAEFTFTFP
[1]
  glycan array binding signal (z-score): 19.6
Fuc(a1-2)Gal(b1-4)Glc6S
  glycan array binding signal (z-score): 0.336
[2]
  glycan array binding signal (z-score): 0.023
Fuc(a1-2)Gal6S(b1-4)Glc
  glycan array binding signal (z-score): 0.068
[3]
  glycan array binding signal (z-score): -0.269
[4]
  glycan array binding signal (z-score): -0.171
[5]
  glycan array binding signal (z-score): 0.027
[6]
  glycan array binding signal (z-score): 0.36
Gal(a1-2)Gal
  glycan array binding signal (z-score): -0.079
Gal(a1-3)Gal
  glycan array binding signal (z-score): -0.05
[7]
  glycan array binding signal (z-score): 0.099
[8]
  glycan array binding signal (z-score): 0.472
Gal(a1-6)Glc
  glycan array binding signal (z-score): -0.09
[9]
  glycan array binding signal (z-score): 0.004
[10]
  glycan array binding signal (z-score): -0.185
[11]
  glycan array binding signal (z-score): -0.207
[12]
  glycan array binding signal (z-score): -0.128
GalNAc(b1-3)Gal
  glycan array binding signal (z-score): 0.216
[13]
  glycan array binding signal (z-score): -0.12
[14]
  glycan array binding signal (z-score): -0.121
GlcNAc(b1-4)GlcNAc
  glycan array binding signal (z-score): -0.037
GlcNAc(b1-6)GalNAc
  glycan array binding signal (z-score): -0.194
Man(a1-2)Man(a1-3)Man
  glycan array binding signal (z-score): 0.328
[15]
  glycan array binding signal (z-score): 0.065
[16]
  glycan array binding signal (z-score): -0.11
[17]
  glycan array binding signal (z-score): 0.048
[18]
  glycan array binding signal (z-score): 0.124
[19]
  glycan array binding signal (z-score): -0.26
[20]
  glycan array binding signal (z-score): -0.006
[21]
  glycan array binding signal (z-score): 0.376

B2: Epa10 (protein)
chain: MNEKIFRYLTLLFLFELARSLPVEDKLNIKKVFEKRAVDFTPFAHYPRPEGCSSPPNSVSVGLHMNLYNYPYLYVKPSTKGMFTNDTNSDADGETDGDSAGGIEGRAGQCWNPEYQDPNFPRFGYKQYGEFGASDNVNGDISWDHNEFTEGCKPVLAALPPGYNYPDEITFSNFTMVLSGYFKPKTSGVYKFELKADDFILFNFGAKNAFECCNREESIDNFGPYVAYAMWPNQADQELEVYLFEDSYYPLRLFYNNRDYHSKFKIGFYPPGQTTITFDFDGYLFMLDDTGNECRDSIRYRTVCDDKVVDDTTYSTRYSTSMVPGGGSDVITIYYIRMKCEEEDCLGQWDPINNVCYSPDDCADDGGYWNGQMCDQSCKLEGGIVNPDTGDCDKSCIESGGFLDENGNCDTTCRDDGGMLVEGQCDYQCKEAGGILVGDHCDTTCVDSGGKLNEDGTCDHSCRDQGGQLDENGECDTSCKDSGGMLIEGECDTSCKDEGGQLDDNNECINHCKDQGGIIDENGNCDTSCKDSGGKLDESGACDTSCRDDGGIIDENGNCNTTCRDDGGIIVGDHCDTSCRDAGGILIEDHCDTTCRDSGGKLNEDGTCDHSCRDQGGQLDENGKCDYSCKNGGGKLDEDGNCDMSCKENGGKLDENGDCDLSCKEDGGKLDGNGDCDYSCKEEGGVIDESGNCNTTCKDSGGQIIDGECNYGCIEVGGVVIDGECDTSCIDSGGILDGDGNCDRSCIESGGVLEDGACNTTCRDSGGQLNVDGTCDTSCRDDGGMLVEGQCDYQCKEAGGILEDGECVFPPTSSSTSETSSTTDQSSLQSDDSSMESSSTPMDSSTIESSSSEIITSESESESVPIASSSSEVMTSESESESIPILTSSSEIPIASSSSEIPVASSSSEIIIPESESESVPVASSSSEIPIASSSSEIPVASSSSEIPVASSSSEIIIPESESESIPIESTSSEAVSSRSESDSSYPTPTPTTTTITTWPNPIQPTTSNSSPIVSSSTETPGIAESSSRISDLESSRRTSILGDDRTRTRTTITSTITEDGQIITITTTVTGFVPEPTGETEGNGSDDENPENPIENNTDENEFLDPEFTDDIPDDPAGPEDNGNGPVNPEQGNDNDPVNLEDSGNNGAVNPEQAPVNDEDNGGNDPVNPEQDNNNGPANPGQDSTNGSGNSDQIDNNPPTPEENAGDGNSNGNDPADPSRRTSILGDERTRASPGGTSQPTGANGNVNGNSPGANVNGGGTGNSNNNNNNNNNNNNGNAPNGGDGSNGDANQGPSRRTSLLGDERTRAGQAAPTGGSSPDNGIAGDTSNNGGAIVSQQVDDGGAGSPRRTSILGDVRSRTTLNGEVLNFEGSGVRRAVAGNLALPLMMVGLVFNL
[22]
  glycan array binding signal (z-score): -0.35
[23]
  glycan array binding signal (z-score): -0.222
[24]
  glycan array binding signal (z-score): -0.238
[25]
  glycan array binding signal (z-score): -0.312
[26]
  glycan array binding signal (z-score): -0.264
[27]
  glycan array binding signal (z-score): -0.234
[28]
  glycan array binding signal (z-score): -0.284
[29]
  glycan array binding signal (z-score): -0.278
[30]
  glycan array binding signal (z-score): -0.287
[31]
  glycan array binding signal (z-score): -0.258
[32]
  glycan array binding signal (z-score): -0.27
[33]
  glycan array binding signal (z-score): -0.271
[34]
  glycan array binding signal (z-score): -0.297
[35]
  glycan array binding signal (z-score): -0.292
